Laboratory results from PubChem BioAssay AID1159580 (chemical genetic matrix, 2015).
The whole screen tested about 5,500 compounds, of which about 2,000 (36%) were called active. About 18% were inconclusive and are not listed. Rule as the data show it: active = normalized growth mostly below about 0.91 (no sharp cut-off); inconclusive = no clear call, values can overlap the other calls; inactive = mostly above about 0.92. The list shows a part of the results.

Experiment: chemical genetic growth profiling, strain panel (AID 1159580);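 also: tested at 20 µM; growth read once vehicle control cultures reached saturation at 30 °C; 1 = growth at the plate median or of vehicle wells; lower values mean less growth of the strain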
Conditions: S. cerevisiae deletion strains, growth OD

Measured: normalized growth

C=C(C)C1CC=C(C(=O)O)CC1 (centres undefined)
inactive: locus YAL013W, strain DEP1, hits give low values 1.01 | locus YAL040C, strain CLN3, hits give low values 0.991 | locus YCL061C, strain MRC1 (second series), hits give low values 1.01 | locus YDR150W, strain NUM1, hits give low values 0.986 | locus YDR363W, strain ESC2, hits give low values 0.961 | locus YER002W, strain NOP16, hits give low values 1.02 | locus YGR229C, strain SMI1, hits give low values 0.978 | locus YMR263W, strain SAP30, hits give low values 0.997 | locus YMR307W, strain GAS1, hits give low values 0.996 | locus YNL175C, strain NOP13, hits give low values 1.01 | locus YNL197C, strain WHI3, hits give low values 1 | locus YNL224C, strain SQS1, hits give low values 1.01 | locus YOR083W, strain WHI5 (second series), hits give low values 0.961 | locus YPL241C, strain CIN2, hits give low values 1
